In PubChem BioAssay AID1445 (SRMLSC, 2008):
Hit rate of the full screen: of about 220,000 compounds, about 910 (0.41%) were called active. Many of the other results were omitted from the sample, so actives are more common in it than they were. Potency and affinity values are given separately. A number with no mark means an inactive call.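 The calls were made as follows: active = primary inhibition above the hit cutoff, then over 50% inhibition at one or more dose response concentrations (cut at about 23% in these data, passing the limit was not always enough); inconclusive = conflicting primary data, or primary hits not chosen for dose response; inactive = low primary inhibition, or under 50% at every dose.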

Each compound was assayed against Aminopeptidase N (Plasmodium falciparum (isolate 3D7)) (UniProt O96935) (assay: malaria alanyl aminopeptidase activity blockers – biochemical, fluorogenic H-Leu-NHMec substrate, 1536-well (AID 1445;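 also: plate controls were DMSO full reaction for no effect and no enzyme background for full effect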)). Details: recombinant M1AAP, H-Leu-NHMec fluorogenic kinetic assay; at 30 µM, hits give high values unless noted.
Aminopeptidase N (Plasmodium falciparum (isolate 3D7)), sequence (O96935 whole entry, looked up): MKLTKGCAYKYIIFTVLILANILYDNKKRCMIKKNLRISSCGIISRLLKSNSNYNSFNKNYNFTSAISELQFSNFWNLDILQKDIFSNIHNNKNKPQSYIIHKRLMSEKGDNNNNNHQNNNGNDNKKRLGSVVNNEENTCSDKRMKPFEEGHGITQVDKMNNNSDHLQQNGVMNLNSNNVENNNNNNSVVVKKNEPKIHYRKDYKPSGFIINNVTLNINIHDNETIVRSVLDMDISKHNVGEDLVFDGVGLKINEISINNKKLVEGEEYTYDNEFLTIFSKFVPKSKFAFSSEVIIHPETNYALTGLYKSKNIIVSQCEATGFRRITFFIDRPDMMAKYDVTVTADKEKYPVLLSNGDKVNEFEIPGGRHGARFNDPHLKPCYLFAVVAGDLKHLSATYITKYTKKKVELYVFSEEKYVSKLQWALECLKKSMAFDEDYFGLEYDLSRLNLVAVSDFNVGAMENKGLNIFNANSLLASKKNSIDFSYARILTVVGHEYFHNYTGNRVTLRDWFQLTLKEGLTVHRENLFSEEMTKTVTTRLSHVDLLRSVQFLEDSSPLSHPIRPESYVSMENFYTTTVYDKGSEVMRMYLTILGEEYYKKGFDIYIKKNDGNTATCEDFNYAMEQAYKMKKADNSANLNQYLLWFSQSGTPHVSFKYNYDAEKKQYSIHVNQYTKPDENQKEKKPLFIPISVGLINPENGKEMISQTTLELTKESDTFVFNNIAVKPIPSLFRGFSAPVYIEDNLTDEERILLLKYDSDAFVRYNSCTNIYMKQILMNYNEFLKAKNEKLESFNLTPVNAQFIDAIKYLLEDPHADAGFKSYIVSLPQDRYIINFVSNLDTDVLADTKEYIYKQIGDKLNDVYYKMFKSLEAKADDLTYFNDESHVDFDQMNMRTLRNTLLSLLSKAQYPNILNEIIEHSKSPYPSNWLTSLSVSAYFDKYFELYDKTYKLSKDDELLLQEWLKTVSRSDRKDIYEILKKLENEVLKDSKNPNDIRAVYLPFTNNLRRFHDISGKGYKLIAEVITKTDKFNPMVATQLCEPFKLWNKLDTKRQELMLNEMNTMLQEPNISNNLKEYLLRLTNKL

SMILES	inhibition
CC1(C)CC(=O)C(C=NCCc2ccc(S(N)(=O)=O)cc2)=C(O)C1	12%
CC(/C=C1\SC(=S)N(NC(=O)c2ccncc2)C1=O)=C\c1ccccc1	13.9%
Cc1nnc(NC(=O)c2sc3ccccc3c2Cl)s1	27.1% (active)
CCOCCCNC(=O)CCC(=O)NNc1nc2ccccc2c2nc(C)nn12	1.55%
O=C1NC(=S)S/C1=C\c1coc2ccccc2c1=O	14.4%
O=C(CCc1ccc(S(=O)(=O)N2CCOCC2)cc1)Nc1ccc(N2CCOCC2)cc1	3.54%
Cc1ccc(CNC(=O)CSc2nc3ccsc3c(=O)n2Cc2ccc(C(=O)O)cc2)cc1	33.8%
CC(C)Cn1c(-c2ccncc2)n[nH]c1=S	-1.73%
CC1=NNC(=O)C1Oc1ccccc1 (stereo not drawn)	3.86%
COc1cc(CCC(=O)OCC(=O)Nc2c(C)cccc2C(C)C)cc(OC)c1OC	-0.28%
O=C(Nn1c(C2CCCCC2)nc2ccccc2c1=O)c1ccc([N+](=O)[O-])cc1	2.98%
CCOc1ccccc1N(C(=O)Nc1ccc(Cl)cc1)C1=NCCS1	-3.04%
Cc1c(Cc2ccccc2)c(=O)oc2c(O)c(O)ccc12	17.1%
O=C(O)CSc1cc(NS(=O)(=O)c2cccc([N+](=O)[O-])c2)c2ccccc2c1O	19.8%
CCOC(=O)CC1C(=O)NCCN1S(=O)(=O)c1ccc(OC)cc1 (stereo not drawn)	-8.28%
CCCOc1ccc(Cc2nc(N)nc(N)n2)cc1	-6.23%
Cc1ccc(S(=O)(=O)N2CCCC2C(=O)Nn2cnnc2)cc1 (stereo not drawn)	-0.66%
OC1=C(O)c2nc3ccccc3nc21	-5.83%
CC(C)C[C@H](NC(=O)c1nc[nH]c1C(=O)NC1CCN(C(=O)OC(C)(C)C)CC1)C(=O)OCc1ccccc1	-9.66%
CCN(Cc1ccccc1)C(=O)c1cc(COc2c(F)cccc2F)on1	5%

SMILES	inhibition
COc1ccc(C2CC(c3ccccc3)=NN2c2ccc(S(N)(=O)=O)cc2)cc1 (stereo not drawn)	22.3%
COc1cc(/C=N/NC(=O)C(Cc2c[nH]c3ccccc23)NC(=O)OCC(C)C)cc([N+](=O)[O-])c1OCc1ccccc1 (stereo not drawn)	9.91%
CC(C(=O)c1c[nH]c(C(=O)N=CN(C)C)c1)c1ncc(C(F)(F)F)cc1Cl (stereo not drawn)	0.78%
Cc1[nH]c(=O)c(C#N)c2c1CSC(C)(C)C2	9.75%
C=CCN(C#N)c1nc(OC)nc(N2CCCC2)n1	-0.65%
CC(=O)N1N=C(c2c(-c3ccccc3)c3cc(C)ccc3[nH]c2=O)CC1c1ccco1 (stereo not drawn)	20%
CCCCC(CC)CNC(=O)C1CCCN(S(=O)(=O)c2cnc[nH]2)C1 (stereo not drawn)	24.2% (active)
Nc1nnc(CC(=O)N/N=C/c2cccc([N+](=O)[O-])c2)s1	-3.46%
COc1cccc(/C=C(\CC(=O)O)c2nc3ccccc3s2)c1	11.8%
C=C1CCN([C@@H](C)C(=O)NCc2ccc(OC)cc2)S(=O)(=O)c2ccccc21	6.29%
C=CCOc1c2ccc(C(=O)NCc3ccc(OC)cc3)cc2nn1C	15.3%
O=C(c1ccc2c(=O)n3c(nc2c1)CCCCC3)N1CCN(c2ccccc2)CC1	7.74%
Cc1cccc(N(CC(=O)NC(C)(C)C)C(=O)CS(=O)CC(=O)Nc2ccc3c(c2)OCO3)c1 (stereo not drawn)	3.73%
Cc1ccc(S(=O)(=O)Nc2ccccn2)cc1[N+](=O)[O-]	2.61%
Oc1ccc(C2C(c3ccccc3)=NN=C(c3ccc(Cl)cc3)N2O)c(O)c1 (stereo not drawn)	12.1%
CN1CCc2c(sc3c2C(=O)NC(c2cccs2)N3)C1 (stereo not drawn)	11.5%
CC(C)(C)N1C(=O)c2ccccc2NC(=O)N1Cc1ccc(Br)cc1	2.07%
CCOC(=O)c1cc(-c2cc3ccccc3o2)nc2c1c(=O)[nH]c(=O)n2CCOC	6.31%
Cc1onc(-c2ccccc2)c1NC(=O)Nc1c(-c2ccccc2)noc1C	5.84%
CCOC(=O)c1c(-c2ccccc2)csc1N1C(=O)Nc2ccccc2N1O	17%

SMILES	inhibition
C#CCOCCOCCOCCNc1nc(N2CCOCC2)nc(N2CCN(C(=O)[C@H]([C@@H](C)CC)n3cc(CCCCN)nn3)CC2)n1	0.08%
O=C1OC(c2cccs2)=N/C1=C\c1ccc(-c2cccc(Cl)c2)o1	24.5% (active)
C/C(CC(=O)Nc1ccccc1)=N\NC(=O)COc1ccc(C)cc1Br	2.81%
O=[n+]1c2c(n([O-])c3ccccc31)CCC2	26.1% (active)
Cc1ccc(-c2nc3ncccc3o2)cc1NC(=S)NC(=O)c1ccco1	4.38%
COc1cccc(NS(=O)(=O)c2ccc(OC)c(OC)c2)c1	8.68%
Cn1cc(/C=C2\SC(=S)N(NC(=O)c3ccccc3)C2=O)c2ccccc21	3.01%
CCOC(=O)c1c(C)oc2ccc(OC(=O)N3CCOCC3)cc12	3.42%
COc1ccc(S(=O)(=O)Nc2cc(Sc3ncn[nH]3)c(O)c3ccccc23)cc1	24.3% (active)
Cc1ccc(N(C(=O)C2CCC(=O)N2)C2(C(=O)NC3CCCCC3)CCCCC2)cc1 (stereo not drawn)	3.72%
Cc1ccc(NC(=O)NCc2ccc3c(c2)OCO3)cc1C	0.33%
Cc1cc(NS(=O)(=O)c2ccc(Nc3nc(-c4sc(C)nc4C)cs3)cc2)no1	23.9% (active)
O=C(Nc1cccc(C(F)(F)F)c1)c1ccc2nc(-c3ccco3)c(-c3ccco3)nc2c1	23.9% (active)
Cc1ccc(NC(=O)Nc2sc(=S)n(C)c2C)cc1	-0.53%
COc1ccc(N(CC(=O)Nc2ccccc2C(=O)NCc2ccco2)S(C)(=O)=O)cc1	3.79%
NS(=O)(=O)c1ccc(-c2ccc(/C=N/NC(=O)c3ccc([N+](=O)[O-])cc3)o2)cc1	2.02%
O=C(c1nc2ccccn2c1CN1CCC(Cc2ccccc2)CC1)N1CCCC1	5.48%
Cc1nc(N)sc1C(=O)OCC(C)C	-4.36%
